Screening data as filed in PubChem BioAssay.
tim10-1 inh: inhibits growth of tim10-1 mutant yeast; S. cerevisiae tim10-1 ts strain growth, BacTiter-Glo, 24 h; inhibition, % at 20 µM; actives 2.2% (n = 330,000);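 active means inhibition of at least 40%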;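 further: mutant grown at 25 °C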
TIM10 inh: TIM10 yeast growth inhibition. S. cerevisiae TIM10 strain growth, BacTiter-Glo luminescence, 24 h. inhibition, % at 10 µM. actives 1.4% (n = 330,000). AID 463195;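 active means inhibition of 40% or more at the single tested concentration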;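 further: wild-type TIM10 isogenic control strain grown at permissive 25 °C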
tim23-1 inh: growth inhibitors of tim23-1 mutant yeast; S. cerevisiae tim23-1 growth, BacTiter-Glo luminescence, 24 h; inhibition, % at 20 µM; actives 1.3% (n = 330,000);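 active means growth inhibition of the mutant yeast at or above 50%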;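 further: temperature-sensitive mutant grown at 25 °C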
SKKanGAS inh: inhibitors of SKKanGAS S. pyogenes growth in kanamycin (SK-promoter or general growth effect). actives 1.3% (n = 300,000). BacTiter-Glo, 6 h. inhibition, % at 7.5 µM;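 active means mean replicate score, as percent of positive control median, at least 50; inconclusive means mean below 50 but one replicate at or above 50; inactive means mean and every replicate below 50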;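 further: strain carries kanamycin resistance gene driven by streptokinase promoter and grows in 40 µg/ml kanamycin; loss of luminescence reflects streptokinase promoter inhibition or plain growth inhibition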
PfHsp90 yeast 2: inhibits growth of yeast expressing Plasmodium falciparum Hsp90; S. cerevisiae expressing PfHsp90, BacTiter-Glo ATP, 48 h; yeast lacking PDR1 and PDR3 efflux regulators; inhibition, % at 9.4 µM; actives 0.32% (n = 310,000); AID 504621;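 active means every replicate shows inhibition above about 80%, whatever the replicate mean, limit read from the data; inconclusive means mean inhibition reaches the set limit but some replicate falls short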
EBI2 antag: EBI2 (human) antagonism. inhibition, % at 5 µM. AID 651636. EBI2 beta-arrestin recruitment, luminescence, 7a,25-OHC stimulated. actives 0.81% (n = 360,000). P32249; in the data active means inhibition above about 38%;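 further: enzyme fragment complementation signal reports receptor beta-arrestin coupling in cells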
Target sequence (P32249 whole entry, looked up, the tested form may be a part): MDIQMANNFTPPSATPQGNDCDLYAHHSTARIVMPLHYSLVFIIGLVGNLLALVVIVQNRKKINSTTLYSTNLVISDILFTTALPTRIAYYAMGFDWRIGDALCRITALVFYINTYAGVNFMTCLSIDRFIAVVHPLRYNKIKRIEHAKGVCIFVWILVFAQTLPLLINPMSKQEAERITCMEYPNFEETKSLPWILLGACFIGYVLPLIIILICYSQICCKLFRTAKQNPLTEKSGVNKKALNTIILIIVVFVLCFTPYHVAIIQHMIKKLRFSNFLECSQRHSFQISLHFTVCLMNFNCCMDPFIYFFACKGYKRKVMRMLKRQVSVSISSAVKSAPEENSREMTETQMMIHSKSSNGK
tim23-1 confirm: tim23-1 yeast growth inhibition, confirmed; shares compounds with tim23-1 inh; S. cerevisiae tim23-1 growth, BacTiter-Glo luminescence, 24 h; inhibition, % at 20 µM; actives 83% (n = 4,400);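 active means inhibition above about 39% in either of two replicate wells at 20 µM, limit read from the data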;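 further: temperature-sensitive tim23-1 mutant grown at 25 °C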
Large screens that a line does not name were inactive (follow-up assays come after a bar, where shown). Sampled rows, rich in hits. Any-hit rate of the full collection: about 4.7%.

Cc1ccc(NC(=O)Cc2nnc(SCC(=O)NC3CCCC3)n2C)cc1C	none
O=C(O)c1cccc(N/N=C(\N=Nc2ccccc2)c2ccccc2)c1	tim23-1 inh 53 | tim23-1 confirm 46
CC(OC(=O)c1cccnc1SCc1cc(=O)n2ccccc2n1)c1ccccn1 (stereo not drawn)	none
Cc1ccc2c(c1)C(=O)C(=O)N2CC(=O)Nc1ccccc1NC(=O)c1ccccn1	none
O=C1ON=C(c2ccccc2)/C1=C/c1ccccc1	tim23-1 inh 51 | tim23-1 confirm 39
COc1ccc(CCNS(=O)(=O)c2ccc(Br)cc2)cc1	tim23-1 inh 52 | tim23-1 confirm inactive
CCCCn1nc(C(=O)N2CCN(S(=O)(=O)c3ccccc3)CC2)c2ccccc2c1=O	none
O=c1c(-c2ccccc2)c1-c1ccccc1	tim23-1 inh 58 (no result: PfHsp90 yeast 2, EBI2 antag) | tim23-1 confirm inactive
Cc1c(O)c(CN2CCCC2)cc2c3c(c(=O)oc12)CCC3	tim23-1 inh 53 | tim23-1 confirm inactive
CN(Cc1ccc(OC(F)F)cc1)C(=O)C1CCN(S(=O)(=O)c2ccc3c(c2)OCCO3)CC1	none (no result: SKKanGAS inh)
Cc1cccc(C(=O)NC(=S)Nc2ccccc2C(F)(F)F)c1	tim23-1 inh 51 | tim23-1 confirm 38
Cc1ccc(NC(=O)Nc2cccc([N+](=O)[O-])c2)cc1F	none
CC1=NN(c2ccccc2)C(=O)/C1=C/c1cccs1	tim23-1 inh 57 | tim23-1 confirm 52
CC(=O)Nc1ccc2nc(CN3CCC(CO)(CCc4ccccc4)CC3)ccc2c1	none
COc1ccc(C2CC(=O)Oc3cc(C)cc(C)c32)cc1 (stereo not drawn)	none (no result: SKKanGAS inh)
COc1ccccc1[C@H]1C(c2ccccc2)=NN(c2ccccc2)[C@@H]1CO	tim23-1 inh 50 (no result: SKKanGAS inh) | tim23-1 confirm 39
O=C(Nc1cccc(Cl)c1)Nc1cccc(Cl)c1	none
CCc1ccc2nc(SCC(=O)Nc3nnc(C)s3)c(C)cc2c1	tim23-1 inh 58 | tim23-1 confirm inactive
COc1ccccc1Nc1nc2ccc(C)cc2n2cnnc12	tim23-1 inh 51 | tim23-1 confirm inactive
CC(=O)c1c(C)oc(C)c1CSCc1ccc(C(=O)O)o1	none
Cc1cc(Nc2ccccc2)nn1C(=O)c1ccccc1	tim23-1 inh 51 | tim23-1 confirm 52
COc1ccc(-c2csc(NC(=O)c3ccccc3Br)c2C(=O)O)cc1	tim23-1 inh 64.5 | tim23-1 confirm 72.7
Cc1cc(C)n2nc(C)c(-c3ccc(Cl)cc3)c2n1	tim23-1 inh 52 | tim23-1 confirm inactive
CC(C)c1ccc(NC(=S)N(C)CCc2ccccn2)cc1	none (no result: PfHsp90 yeast 2)
CCOC(=O)N1C/C(=C\c2ccccc2)C(=O)/C(=C/c2ccccc2)C1	none (no result: tim10-1 inh, TIM10 inh, tim23-1 inh)
COc1ccc(C2CC(=O)Oc3cc(OC)ccc32)cc1 (stereo not drawn)	tim23-1 inh 50 (no result: SKKanGAS inh) | tim23-1 confirm inactive
CCC(=O)NC(c1ccco1)c1cc(Cl)c2ccccc2c1O (stereo not drawn)	none (no result: SKKanGAS inh)
O=C(Nc1ccc(Cl)cc1)Nc1ccccc1Sc1ncc([N+](=O)[O-])s1	tim23-1 inh 54 | tim23-1 confirm 72
Cc1ccc(NC(=O)CSCc2cc(=O)n3cc(C)sc3n2)cc1	none
O=C(NC1CC1)c1ccc(N2CCCCC2)c([N+](=O)[O-])c1	none
O=C(Nc1cccc(Cl)c1)N1CCC(CO)(CCOc2ccccc2)CC1	none
CC1Oc2cc3oc4c(O)c(O)ccc4c(=O)c3c(O)c2C1(C)C (stereo not drawn)	tim23-1 inh 69, SKKanGAS inh 53, PfHsp90 yeast 2 104 | tim23-1 confirm 70
Cc1cc(C(=O)CCl)c(C)n1CCc1ccc(Cl)cc1	tim23-1 inh 55 | tim23-1 confirm 53
COC(=O)CC1COc2ccccc2N1C(=O)c1ccc(C(C)(C)C)cc1 (stereo not drawn)	tim23-1 inh 53 | tim23-1 confirm inactive
CCc1nnc(NS(=O)(=O)c2ccc(NC(=S)NC(=O)/C=C/c3ccc(C(C)C)cc3)cc2)s1	tim23-1 inh 52, SKKanGAS inh 87 | tim23-1 confirm 55
C[C@H]1C(c2ccc(F)cc2)=NN(c2ccccc2)[C@@H]1CO	tim23-1 inh 51 (no result: SKKanGAS inh) | tim23-1 confirm inactive
COc1ccc(NCc2nc3ccccc3n2C)cc1	none
Cn1nc(C(F)(F)F)c2cc(NC(=O)OCc3ccc(C(C)(C)C)cc3)sc21	none
NC(=S)NN=C1c2ccccc2-c2ccccc21	tim23-1 inh 57 | tim23-1 confirm 46
CCN(CC)c1ccc(N=Cc2cc(Br)ccc2O)cc1	none
Cc1ccc(C(=O)C(C)OC(=O)C2CC(=O)N(C3CCCCC3)C2)cc1 (stereo not drawn)	none
COc1ccc(NC(=S)NNC(=O)CNc2ccc(Cl)cc2)cc1	none (no result: SKKanGAS inh)
Cc1ccc2c(c1)C(=O)C(=O)N2c1ccc(Cl)cc1	tim23-1 inh 66.1 (no result: SKKanGAS inh) | tim23-1 confirm 75.3
O=C(Nc1ccc2oc(-c3ccccc3)nc2c1)c1cccnc1	tim23-1 inh 56 | tim23-1 confirm 71
N/C(=N\OC(=O)COc1ccc(Cl)cc1Cl)c1ccccn1	none (no result: PfHsp90 yeast 2)
CC(=O)c1sc(NC(=O)C(C)Oc2ccc3c(C)cc(=O)oc3c2)nc1C (stereo not drawn)	none
O=C(Nc1cc(Cl)ccc1O)C1CC(c2ccccc2Cl)=NO1 (stereo not drawn)	tim23-1 inh 52 | tim23-1 confirm 73
Cc1ccc(S(=O)(=O)NCc2ccccc2)cc1C(=O)N(C)Cc1ccc(F)cc1	none
Nc1ccc(-c2nc3ccc(N)cc3o2)cc1	none
O=C(Nc1ccc(NC(=O)c2cccs2)c(Cl)c1)c1cccs1	tim23-1 inh 51 | tim23-1 confirm 65
COc1ccc(/C=N/NC(=O)c2cccs2)c2ccccc12	tim23-1 inh 56 | tim23-1 confirm 51
CCOc1cc(/C=C2\C(=O)ON=C2C)ccc1OCc1ccccc1	tim23-1 inh 51.0 | tim23-1 confirm 40.9
CC(NC(=O)C1CCC1)c1ccc(Cl)cc1 (stereo not drawn)	none
Cc1ccc(/C(O)=C2\C(=O)C(=O)N(CC(C)O)C2c2ccccn2)cc1 (stereo not drawn)	none
COc1ccc(Cc2ccccc2C(=O)O)cc1	none (no result: tim10-1 inh, TIM10 inh, tim23-1 inh, SKKanGAS inh)
O=C(/C=C/N1CCOCC1)c1ccc(-c2ccccc2)cc1	tim23-1 inh 52, PfHsp90 yeast 2 106 | tim23-1 confirm inactive
CC(C)(C)CNC(=O)c1cccc2c1C(=O)c1ccc(-c3cc4ccccc4o3)cc1S2(=O)=O	none (no result: SKKanGAS inh)
Cc1ccc(C(C(=O)Nc2ccc3c(c2)OCO3)N(C)C(=O)/C=C\c2ccc3c(c2)OCO3)cc1 (stereo not drawn)	none
COc1cccc(/C=N/NC(=O)c2cc(C34CC5CC(CC(C5)C3)C4)[nH]n2)c1	tim23-1 inh 66 | tim23-1 confirm 41
CSc1nnc(C(C)(C)C)c(=O)n1/N=C/c1ccccc1	tim23-1 inh 53 | tim23-1 confirm 51
